The text below walks through data of PubChem BioAssay AID743330 (NMMLSC, 2014).

The test system of this test is Rab7. Kind of test: GTPase panel EC50 shift with labeled GTP level, profiling panel, mechanism study, biochemical, four GTPases, bead flow cytometry (AID 743330). The settings on record: bead-based flow cytometry, fluorescent GTP binding to GTPases. On the technique in general: A flow cytometer gives signals particle by particle.

Activity calls are given as the source filed them. No rule for the calls is given here.

Regarding `CC1(C)Cc2c(sc(NC(=S)NC(=O)c3ccc(F)cc3)c2C(=O)O)CO1`, the EC50 (usually the concentration at which the effect is half-maximal) was 33 nM (active). The value for `CCC1(C)Cc2c(sc(NC(=S)NC(=O)c3ccccc3)c2C(=O)O)CO1` (configuration not stated) was 7 nM (active).
